The panel holds about 79,000 compounds, 15% with a hit somewhere; the sample as a whole holds those more often. Unmarked numbers belong to inactive results. Activity calls are given as the source filed them. Rule as the data show it: active = growth inhibition above about 70%; inactive = the rest.
Assay: NCI Yeast Anticancer Drug Screen. Data for the mec2-1 strain (AID 157)
Conditions: S. cerevisiae mec2-1 strain, at 50.0 µM, hits give high values
Procedure: Growth inhibition of yeast strains with defined genetic alterations is measured as a screen for potential anti-cancer activity. Selected strains with alterations in DNA damage repair or cell cycle control were exposed to compounds and growth inhibition was measured relative to vehicle treated controls. The strain used in this assay is mec2-1

Compound	growth inhibition
O=C1OCC2(CO)SC(c3ccccc3)NC12 (stereo not given)	-0.3%
CN1CCCC1c1ccc[n+](C)c1 (stereo not given)	1.85%
CC(C)CC1C(=O)NCCC(NC(=O)C(N)Cc2ccc(O)cc2)C(=O)NC(Cc2ccccc2)C(=O)NC(Cc2ccccc2)NC1=O (stereo not given)	-14.2%
Clc1cccc2ccccc12	-12.2%
O=[C-]/C=C/c1ccccc1.[C-]#[O+].[C-]#[O+].[Fe+2].[c-]1ccccc1	2.5%
CCC1C2Cc3ccc(O)cc3C1(CC)CCN2C (stereo not given)	-35.2%
CCOP(=S)(NCCCOC)OCC	5.8%
CCOP(=O)(O)C1CCCC(C)[N-]1.CCOP(=O)(O)C1CCCC(C)[N-]1.[Cu+2] (stereo not given)	33.6%
Cc1ccc(C(=O)Nc2ccc(CP(=O)(O)O)cc2)cc1NC(=O)Nc1cc(C(=O)Nc2ccc(CP(=O)(O)O)cc2)ccc1C	-10.6%
CC1=CC(=Nc2ccc(N(CCCl)CCCl)cc2)C=CC1=O	33.2%
O=C1C(Cl)=C(Cl)C1(Cl)Cl	-20.4%
CN(C)CCN1C(=O)CN=C(c2ccccc2Cl)c2cc(Cl)ccc21	12.2%
COc1ccc2ccc([Se]c3ccc4ccc(OC)cc4c3)cc2c1	-22.4%
C[N+]1([O-])C2CCC1CC(OC(=O)C(O)c1ccccc1)C2 (stereo not given)	-21.2%
CCCC[C@H]1C(=O)O[C@H](C)[C@H](NC(=O)c2cccc(NC=O)c2O)C(=O)O[C@@H](C)[C@@H]1OC(=O)CC(C)C	12.5%
Cc1ccccc1-n1c(C)nc2ccccc2c1=O	-30.7%
CCC1(C(C)C=C(C)C)C(=O)NC(=O)NC1=O (stereo not given)	-12.4%
CCOC(=N)N1[C@H](C)[C@@H]1C	-42.2%
Clc1ccc([C@H]2N[C@@H]2c2ccccn2)cc1	16.1%
NC1=Nc2ccccc2Sc2ccccc21	-38.8%

Compound	growth inhibition
CC(=O)c1cccc(S(=O)(=O)F)c1	-11.3%
CC1=C(C)C(=O)O[C@@H]([C@](C)(O)[C@]2(O)CC[C@@]3(O)[C@@H]4C[C@H]5O[C@]56CC=CC(=O)[C@]6(C)[C@H]4CC[C@]23C)C1	64.7%
CC(C)(O)[C@H]1[C@@H]2OC(=O)[C@H]1[C@]1(O)C[C@H]3OC34C(=O)O[C@H]2[C@@]41C (stereo not given in full) (tested in a mixture with another compound)	-12.8%
CC1CCC2C(C)C(=O)OC3OC4(C)CCC1C32OO4 (stereo not given)	4.2%
CC(C)[C@@H]1ON1C(C)c1ccccc1 (stereo not given in full)	-10.1%
[N-]=[N+]=Nc1ccnc2cc(Cl)ccc12	-5.55%
FC(F)(F)c1ccc(Cl)c(NC2=NCCCS2)c1	-0.35%
NC(Cc1ccccc1)c1nn[nH]n1 (stereo not given)	-19.1%
O=C(O)C1CCCN1[N+](=O)[O-] (stereo not given)	-5.95%
COc1cc2c(cc1OC)C13CCN4CC5CCOC6CC(=O)N2C1C6C5CC43 (stereo not given)	6.35%
N#CC(OC1OC(C(=O)O)C(O)C(O)C1O)c1ccccc1 (stereo not given)	-14.5%
O=C(c1ccccc1)C1CN(C2CCCC2)C1c1ccccc1 (stereo not given)	7.6%
CN(/N=C/c1ccnc2ccccc12)c1c([N+](=O)[O-])cc([N+](=O)[O-])cc1[N+](=O)[O-]	-4.65%
CC1=C(C)C(=O)O[C@@H]([C@](C)(O)[C@]2(O)CC[C@@]3(O)[C@@H]4C[C@H]5O[C@]56[C@@H](O)C=CC(=O)[C@]6(C)[C@H]4CC[C@]23C)C1	24.9%
C=C1C(=O)OC2CCN3CC=C(COC(=O)C(C)(O)C4(CO4)C1C)C23 (stereo not given)	0.95%
COC1=CC2CCC3C(CCC4(C)C(OC(C)=O)CCC34)C2(C)CC1 (stereo not given)	10.8%
NNN1CCN(N)CC1	-12.2%
CC1=C[C@H]2O[C@@H]3[C@H](OC(=O)CCl)[C@@H](O)[C@](C)(C2(COC(=O)CCl)CC1)[C@@]31CO1 (stereo not given in full)	92.8% (active)
NC(=O)CCl	-0.8%
COc1ccc(C(=O)OC2CC3CCC(C2)N3)cc1OC (stereo not given)	-19.8%

Reference: PubChem BioAssay (NCI)
